This passage reports inhibition results from ChEMBL document CHEMBL1961873, “Compounds: GSK PKIS; Assays: Nanosyn kinase panel” (2012).

For experiment [1], the system named is Epidermal growth factor receptor (Homo sapiens), P00533 [T790M]. The settings on record: at 1 µM.
In experiment [2] the test system is Epidermal growth factor receptor (Homo sapiens), P00533 [L858R,T790M]. To be noted: at 0.1 µM.
Experiment [3] has the same test system. The settings on record: at 1 µM.
Experiment [4] concerns the target Ephrin type-A receptor 2 (Homo sapiens) (UniProt P29317). The settings on record: at 0.1 µM.
Experiment [5] has the same target. To be noted: at 1 µM.
Experiment [6] has as its target T1, Ephrin type-A receptor 3 (Homo sapiens) (UniProt P29320).
T1 sequence (whole entry): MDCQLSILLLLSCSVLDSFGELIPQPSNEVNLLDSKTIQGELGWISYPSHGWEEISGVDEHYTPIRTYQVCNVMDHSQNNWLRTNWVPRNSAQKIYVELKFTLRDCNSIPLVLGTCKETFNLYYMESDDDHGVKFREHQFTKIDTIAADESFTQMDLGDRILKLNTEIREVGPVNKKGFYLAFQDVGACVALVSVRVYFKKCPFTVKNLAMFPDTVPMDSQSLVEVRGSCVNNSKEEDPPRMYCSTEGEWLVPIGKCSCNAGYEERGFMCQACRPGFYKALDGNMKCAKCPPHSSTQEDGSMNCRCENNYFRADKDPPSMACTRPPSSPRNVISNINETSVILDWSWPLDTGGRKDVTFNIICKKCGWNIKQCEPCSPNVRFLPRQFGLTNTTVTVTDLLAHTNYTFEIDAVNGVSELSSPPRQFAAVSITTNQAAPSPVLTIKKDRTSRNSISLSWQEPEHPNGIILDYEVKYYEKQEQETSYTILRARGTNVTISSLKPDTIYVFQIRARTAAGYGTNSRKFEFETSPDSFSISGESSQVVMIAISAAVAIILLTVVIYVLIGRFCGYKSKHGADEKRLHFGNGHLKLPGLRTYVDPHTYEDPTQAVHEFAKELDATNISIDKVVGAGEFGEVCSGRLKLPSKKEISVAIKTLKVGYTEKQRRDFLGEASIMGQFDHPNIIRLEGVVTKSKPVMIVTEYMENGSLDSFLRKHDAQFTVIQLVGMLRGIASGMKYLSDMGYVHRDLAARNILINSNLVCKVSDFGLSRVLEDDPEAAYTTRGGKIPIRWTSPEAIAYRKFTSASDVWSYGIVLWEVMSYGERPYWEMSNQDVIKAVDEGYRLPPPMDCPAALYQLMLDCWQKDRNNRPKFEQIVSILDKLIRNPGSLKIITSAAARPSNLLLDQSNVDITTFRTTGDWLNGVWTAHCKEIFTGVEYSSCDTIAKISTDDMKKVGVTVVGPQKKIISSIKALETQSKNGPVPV
To be noted: at 0.1 µM.

Experiment [7] has as its target T1, Ephrin type-A receptor 3 (Homo sapiens). To be noted: at 1 µM.
The target in experiment [8] is Ephrin type-A receptor 4 (Homo sapiens) (UniProt P54764). To be noted: at 0.1 µM.
Ephrin type-A receptor 4 (Homo sapiens), sequence (P54764 whole entry): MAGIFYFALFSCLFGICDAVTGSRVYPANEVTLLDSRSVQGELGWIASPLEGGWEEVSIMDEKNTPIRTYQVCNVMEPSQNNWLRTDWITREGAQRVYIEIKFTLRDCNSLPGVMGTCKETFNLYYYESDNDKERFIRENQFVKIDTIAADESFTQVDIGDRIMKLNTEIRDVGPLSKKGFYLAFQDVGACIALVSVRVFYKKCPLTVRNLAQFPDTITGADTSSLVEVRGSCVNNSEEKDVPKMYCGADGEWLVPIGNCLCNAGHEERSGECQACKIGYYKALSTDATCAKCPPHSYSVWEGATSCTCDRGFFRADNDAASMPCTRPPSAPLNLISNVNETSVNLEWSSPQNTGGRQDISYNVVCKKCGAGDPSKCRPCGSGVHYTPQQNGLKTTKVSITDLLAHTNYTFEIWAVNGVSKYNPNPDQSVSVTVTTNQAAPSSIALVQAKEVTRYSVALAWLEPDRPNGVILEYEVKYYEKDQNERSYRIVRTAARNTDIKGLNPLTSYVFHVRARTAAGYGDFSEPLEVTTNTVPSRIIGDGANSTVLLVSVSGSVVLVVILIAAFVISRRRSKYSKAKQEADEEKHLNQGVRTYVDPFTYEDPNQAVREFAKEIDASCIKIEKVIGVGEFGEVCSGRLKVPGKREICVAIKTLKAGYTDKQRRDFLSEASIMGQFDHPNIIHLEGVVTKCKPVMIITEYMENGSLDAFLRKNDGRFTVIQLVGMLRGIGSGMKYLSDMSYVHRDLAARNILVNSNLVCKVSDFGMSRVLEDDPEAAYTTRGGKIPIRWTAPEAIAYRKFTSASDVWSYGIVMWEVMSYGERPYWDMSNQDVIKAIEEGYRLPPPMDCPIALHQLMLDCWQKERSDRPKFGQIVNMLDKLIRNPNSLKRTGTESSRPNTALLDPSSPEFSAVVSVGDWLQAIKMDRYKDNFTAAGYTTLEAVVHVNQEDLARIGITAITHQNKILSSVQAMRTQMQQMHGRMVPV
Experiment [9] has the same target. The settings on record: at 1 µM.
Experiment [10] concerns the target T2, Ephrin type-B receptor 2 (Homo sapiens) (UniProt P29323).
T2 sequence (whole entry): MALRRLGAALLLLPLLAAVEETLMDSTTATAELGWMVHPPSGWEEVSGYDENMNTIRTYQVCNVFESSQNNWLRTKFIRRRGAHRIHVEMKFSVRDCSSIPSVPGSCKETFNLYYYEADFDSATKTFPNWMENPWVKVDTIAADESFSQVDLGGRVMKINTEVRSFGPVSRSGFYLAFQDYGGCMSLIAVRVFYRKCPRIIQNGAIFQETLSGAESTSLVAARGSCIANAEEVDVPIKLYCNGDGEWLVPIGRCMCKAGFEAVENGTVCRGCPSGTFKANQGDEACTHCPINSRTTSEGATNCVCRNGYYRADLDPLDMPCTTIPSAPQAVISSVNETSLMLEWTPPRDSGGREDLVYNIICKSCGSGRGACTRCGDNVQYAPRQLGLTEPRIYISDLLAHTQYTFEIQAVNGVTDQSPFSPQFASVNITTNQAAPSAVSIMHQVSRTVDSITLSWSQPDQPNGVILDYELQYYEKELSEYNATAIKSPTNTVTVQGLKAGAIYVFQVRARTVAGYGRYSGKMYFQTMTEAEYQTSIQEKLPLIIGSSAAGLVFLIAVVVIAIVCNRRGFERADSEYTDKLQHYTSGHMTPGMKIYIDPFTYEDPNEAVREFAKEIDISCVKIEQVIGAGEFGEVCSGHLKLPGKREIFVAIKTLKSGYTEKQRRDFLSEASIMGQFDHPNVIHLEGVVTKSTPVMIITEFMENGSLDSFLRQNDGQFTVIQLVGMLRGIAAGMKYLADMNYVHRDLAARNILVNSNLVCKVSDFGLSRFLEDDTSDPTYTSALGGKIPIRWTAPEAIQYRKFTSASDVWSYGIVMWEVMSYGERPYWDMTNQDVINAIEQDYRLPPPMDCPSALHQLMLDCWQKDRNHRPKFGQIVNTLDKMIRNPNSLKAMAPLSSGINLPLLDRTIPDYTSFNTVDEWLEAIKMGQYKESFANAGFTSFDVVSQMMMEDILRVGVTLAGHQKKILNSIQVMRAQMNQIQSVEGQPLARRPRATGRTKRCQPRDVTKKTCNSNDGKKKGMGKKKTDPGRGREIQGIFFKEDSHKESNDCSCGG
To be noted: at 0.1 µM.

The target of experiment [11] is T2, Ephrin type-B receptor 2 (Homo sapiens). The settings on record: at 1 µM.
Experiment [12] concerns the target T3, Ephrin type-B receptor 3 (Homo sapiens) (UniProt P54753).
T3 sequence (whole entry): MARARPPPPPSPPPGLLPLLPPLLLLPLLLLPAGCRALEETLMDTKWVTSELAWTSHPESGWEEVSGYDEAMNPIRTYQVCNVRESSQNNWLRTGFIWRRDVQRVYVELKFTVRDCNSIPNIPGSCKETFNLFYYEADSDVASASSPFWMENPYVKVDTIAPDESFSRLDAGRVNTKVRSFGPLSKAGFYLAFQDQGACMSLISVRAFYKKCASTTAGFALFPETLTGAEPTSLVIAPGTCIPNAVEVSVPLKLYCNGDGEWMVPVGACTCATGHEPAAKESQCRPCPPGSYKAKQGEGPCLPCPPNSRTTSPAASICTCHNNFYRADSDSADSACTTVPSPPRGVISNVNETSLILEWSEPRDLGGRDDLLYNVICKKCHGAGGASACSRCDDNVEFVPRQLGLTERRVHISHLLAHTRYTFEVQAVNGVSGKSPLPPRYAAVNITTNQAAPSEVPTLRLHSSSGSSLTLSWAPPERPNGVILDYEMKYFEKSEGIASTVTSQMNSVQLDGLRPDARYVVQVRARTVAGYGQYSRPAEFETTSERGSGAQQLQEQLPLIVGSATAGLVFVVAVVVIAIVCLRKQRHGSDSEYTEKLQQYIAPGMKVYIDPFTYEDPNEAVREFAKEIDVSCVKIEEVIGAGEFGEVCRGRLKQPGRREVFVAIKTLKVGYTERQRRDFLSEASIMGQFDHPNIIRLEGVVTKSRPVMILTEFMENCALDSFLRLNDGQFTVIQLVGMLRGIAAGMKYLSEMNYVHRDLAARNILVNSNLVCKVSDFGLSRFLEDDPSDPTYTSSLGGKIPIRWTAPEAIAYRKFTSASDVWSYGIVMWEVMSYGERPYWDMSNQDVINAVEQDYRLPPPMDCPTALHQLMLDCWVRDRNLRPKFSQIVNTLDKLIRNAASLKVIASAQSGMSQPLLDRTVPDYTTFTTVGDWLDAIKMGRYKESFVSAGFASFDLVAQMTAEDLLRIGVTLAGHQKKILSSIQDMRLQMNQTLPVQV
The settings on record: at 0.1 µM.

The target in experiment [13] is T3, Ephrin type-B receptor 3 (Homo sapiens). The settings on record: at 1 µM.
The target of experiment [14] is T4, Ephrin type-B receptor 4 (Homo sapiens) (UniProt P54760).
T4 sequence (whole entry): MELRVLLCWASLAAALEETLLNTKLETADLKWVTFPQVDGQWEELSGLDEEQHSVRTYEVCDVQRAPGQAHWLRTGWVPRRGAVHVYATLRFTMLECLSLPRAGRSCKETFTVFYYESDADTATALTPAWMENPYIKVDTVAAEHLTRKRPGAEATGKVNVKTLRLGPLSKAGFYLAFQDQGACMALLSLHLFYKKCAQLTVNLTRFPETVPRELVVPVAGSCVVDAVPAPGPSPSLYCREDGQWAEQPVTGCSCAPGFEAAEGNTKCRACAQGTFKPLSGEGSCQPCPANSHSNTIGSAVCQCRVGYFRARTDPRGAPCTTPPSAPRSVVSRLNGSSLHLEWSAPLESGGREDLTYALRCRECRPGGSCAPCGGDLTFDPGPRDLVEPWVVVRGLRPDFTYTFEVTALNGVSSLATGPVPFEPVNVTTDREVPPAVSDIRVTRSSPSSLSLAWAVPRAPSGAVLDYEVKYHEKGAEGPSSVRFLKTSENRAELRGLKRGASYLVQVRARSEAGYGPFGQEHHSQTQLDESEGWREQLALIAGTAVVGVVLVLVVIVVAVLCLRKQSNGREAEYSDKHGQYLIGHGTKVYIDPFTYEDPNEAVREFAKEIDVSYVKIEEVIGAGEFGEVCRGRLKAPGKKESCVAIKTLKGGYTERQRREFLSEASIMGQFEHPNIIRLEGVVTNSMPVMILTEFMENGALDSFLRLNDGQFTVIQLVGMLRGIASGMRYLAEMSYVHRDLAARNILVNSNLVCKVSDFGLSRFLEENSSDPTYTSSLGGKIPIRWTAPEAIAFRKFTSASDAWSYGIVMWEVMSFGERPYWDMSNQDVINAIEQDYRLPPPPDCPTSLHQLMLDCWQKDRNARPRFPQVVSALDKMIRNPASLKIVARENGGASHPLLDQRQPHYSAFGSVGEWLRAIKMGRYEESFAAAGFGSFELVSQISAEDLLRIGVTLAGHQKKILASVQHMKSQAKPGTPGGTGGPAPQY
To be noted: at 0.1 µM.

The target in experiment [15] is T4, Ephrin type-B receptor 4 (Homo sapiens). The settings on record: at 1 µM.
In experiment [16] the target is Receptor tyrosine-protein kinase erbB-2 (Homo sapiens) (UniProt P04626). The settings on record: at 0.1 µM.
Receptor tyrosine-protein kinase erbB-2 (Homo sapiens), sequence (P04626 whole entry): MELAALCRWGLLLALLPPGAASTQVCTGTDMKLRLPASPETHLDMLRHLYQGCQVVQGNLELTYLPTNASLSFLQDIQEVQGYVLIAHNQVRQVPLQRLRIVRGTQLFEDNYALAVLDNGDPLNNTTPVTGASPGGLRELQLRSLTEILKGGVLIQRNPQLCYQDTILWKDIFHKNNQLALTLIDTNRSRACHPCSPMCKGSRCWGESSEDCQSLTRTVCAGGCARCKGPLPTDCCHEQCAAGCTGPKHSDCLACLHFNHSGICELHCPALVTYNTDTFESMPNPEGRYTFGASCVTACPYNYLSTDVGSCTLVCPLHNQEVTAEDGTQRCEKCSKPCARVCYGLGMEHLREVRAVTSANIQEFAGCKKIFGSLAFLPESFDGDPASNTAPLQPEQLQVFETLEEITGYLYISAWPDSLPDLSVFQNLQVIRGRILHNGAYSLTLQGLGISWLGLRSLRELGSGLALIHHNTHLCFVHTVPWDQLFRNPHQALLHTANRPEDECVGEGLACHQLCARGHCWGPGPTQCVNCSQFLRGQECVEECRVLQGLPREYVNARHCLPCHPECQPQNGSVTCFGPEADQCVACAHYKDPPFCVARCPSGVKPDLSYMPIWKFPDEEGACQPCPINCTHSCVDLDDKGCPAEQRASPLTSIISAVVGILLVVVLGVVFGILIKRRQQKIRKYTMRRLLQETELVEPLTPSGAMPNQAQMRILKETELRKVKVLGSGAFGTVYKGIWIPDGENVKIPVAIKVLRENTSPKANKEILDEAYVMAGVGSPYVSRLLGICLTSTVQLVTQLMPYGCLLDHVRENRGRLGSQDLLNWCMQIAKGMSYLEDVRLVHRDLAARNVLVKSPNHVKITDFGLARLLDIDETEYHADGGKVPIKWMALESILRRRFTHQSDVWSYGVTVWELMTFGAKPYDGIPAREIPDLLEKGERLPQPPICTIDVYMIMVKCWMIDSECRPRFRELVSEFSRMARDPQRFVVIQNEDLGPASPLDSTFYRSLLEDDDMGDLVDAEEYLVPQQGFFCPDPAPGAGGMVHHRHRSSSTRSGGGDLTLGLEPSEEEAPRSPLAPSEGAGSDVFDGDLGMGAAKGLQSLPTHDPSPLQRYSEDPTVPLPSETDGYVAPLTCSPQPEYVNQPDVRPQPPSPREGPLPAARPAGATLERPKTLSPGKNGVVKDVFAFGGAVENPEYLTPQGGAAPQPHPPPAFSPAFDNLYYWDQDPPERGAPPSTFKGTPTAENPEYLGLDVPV
The target is the same in experiment [17]. To be noted: at 1 µM.
Experiment [18] addresses Receptor tyrosine-protein kinase erbB-4 (Homo sapiens) (UniProt Q15303). To be noted: at 0.1 µM.
The target is the same in experiment [19]. To be noted: at 1 µM.
Experiment [20] addresses Tyrosine-protein kinase Fer (Homo sapiens) (UniProt P16591). To be noted: at 0.1 µM.

Receptor tyrosine-protein kinase erbB-4 (Homo sapiens), sequence (Q15303 whole entry): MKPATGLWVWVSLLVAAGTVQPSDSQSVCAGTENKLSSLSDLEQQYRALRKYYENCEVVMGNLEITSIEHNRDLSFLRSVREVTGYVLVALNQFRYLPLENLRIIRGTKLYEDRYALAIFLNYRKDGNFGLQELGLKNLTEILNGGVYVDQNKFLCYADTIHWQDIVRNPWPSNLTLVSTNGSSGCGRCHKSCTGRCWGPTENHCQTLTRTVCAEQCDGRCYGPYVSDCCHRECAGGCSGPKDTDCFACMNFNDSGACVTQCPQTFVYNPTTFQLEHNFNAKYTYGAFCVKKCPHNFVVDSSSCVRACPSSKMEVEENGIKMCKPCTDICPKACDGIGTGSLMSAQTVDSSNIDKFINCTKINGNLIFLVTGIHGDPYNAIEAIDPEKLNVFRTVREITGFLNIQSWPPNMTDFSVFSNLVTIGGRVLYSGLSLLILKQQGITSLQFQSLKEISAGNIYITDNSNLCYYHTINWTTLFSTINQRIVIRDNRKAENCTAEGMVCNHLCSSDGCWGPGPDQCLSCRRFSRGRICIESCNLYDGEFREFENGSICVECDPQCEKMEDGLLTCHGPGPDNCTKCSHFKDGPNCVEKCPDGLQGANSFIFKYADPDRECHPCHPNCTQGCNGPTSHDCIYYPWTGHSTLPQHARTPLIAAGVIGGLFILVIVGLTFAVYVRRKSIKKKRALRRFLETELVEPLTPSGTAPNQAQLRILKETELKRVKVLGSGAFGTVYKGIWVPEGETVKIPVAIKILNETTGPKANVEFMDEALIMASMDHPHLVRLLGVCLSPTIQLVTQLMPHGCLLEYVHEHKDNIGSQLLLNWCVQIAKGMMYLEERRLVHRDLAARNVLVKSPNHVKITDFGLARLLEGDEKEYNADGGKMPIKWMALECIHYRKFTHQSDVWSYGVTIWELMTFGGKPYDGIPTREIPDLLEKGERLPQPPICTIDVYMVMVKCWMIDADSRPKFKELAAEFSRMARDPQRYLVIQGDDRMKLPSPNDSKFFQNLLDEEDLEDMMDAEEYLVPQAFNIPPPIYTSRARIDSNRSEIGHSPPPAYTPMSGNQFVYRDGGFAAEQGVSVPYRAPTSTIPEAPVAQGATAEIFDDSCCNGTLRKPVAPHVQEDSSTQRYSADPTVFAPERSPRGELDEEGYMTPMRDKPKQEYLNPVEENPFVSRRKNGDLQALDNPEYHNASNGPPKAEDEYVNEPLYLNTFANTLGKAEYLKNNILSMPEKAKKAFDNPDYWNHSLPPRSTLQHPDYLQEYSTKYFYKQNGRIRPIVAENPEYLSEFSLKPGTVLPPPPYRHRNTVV
Epidermal growth factor receptor (Homo sapiens), P00533 [L858R,T790M], sequence (P00533 whole entry T790M/L858R, looked up): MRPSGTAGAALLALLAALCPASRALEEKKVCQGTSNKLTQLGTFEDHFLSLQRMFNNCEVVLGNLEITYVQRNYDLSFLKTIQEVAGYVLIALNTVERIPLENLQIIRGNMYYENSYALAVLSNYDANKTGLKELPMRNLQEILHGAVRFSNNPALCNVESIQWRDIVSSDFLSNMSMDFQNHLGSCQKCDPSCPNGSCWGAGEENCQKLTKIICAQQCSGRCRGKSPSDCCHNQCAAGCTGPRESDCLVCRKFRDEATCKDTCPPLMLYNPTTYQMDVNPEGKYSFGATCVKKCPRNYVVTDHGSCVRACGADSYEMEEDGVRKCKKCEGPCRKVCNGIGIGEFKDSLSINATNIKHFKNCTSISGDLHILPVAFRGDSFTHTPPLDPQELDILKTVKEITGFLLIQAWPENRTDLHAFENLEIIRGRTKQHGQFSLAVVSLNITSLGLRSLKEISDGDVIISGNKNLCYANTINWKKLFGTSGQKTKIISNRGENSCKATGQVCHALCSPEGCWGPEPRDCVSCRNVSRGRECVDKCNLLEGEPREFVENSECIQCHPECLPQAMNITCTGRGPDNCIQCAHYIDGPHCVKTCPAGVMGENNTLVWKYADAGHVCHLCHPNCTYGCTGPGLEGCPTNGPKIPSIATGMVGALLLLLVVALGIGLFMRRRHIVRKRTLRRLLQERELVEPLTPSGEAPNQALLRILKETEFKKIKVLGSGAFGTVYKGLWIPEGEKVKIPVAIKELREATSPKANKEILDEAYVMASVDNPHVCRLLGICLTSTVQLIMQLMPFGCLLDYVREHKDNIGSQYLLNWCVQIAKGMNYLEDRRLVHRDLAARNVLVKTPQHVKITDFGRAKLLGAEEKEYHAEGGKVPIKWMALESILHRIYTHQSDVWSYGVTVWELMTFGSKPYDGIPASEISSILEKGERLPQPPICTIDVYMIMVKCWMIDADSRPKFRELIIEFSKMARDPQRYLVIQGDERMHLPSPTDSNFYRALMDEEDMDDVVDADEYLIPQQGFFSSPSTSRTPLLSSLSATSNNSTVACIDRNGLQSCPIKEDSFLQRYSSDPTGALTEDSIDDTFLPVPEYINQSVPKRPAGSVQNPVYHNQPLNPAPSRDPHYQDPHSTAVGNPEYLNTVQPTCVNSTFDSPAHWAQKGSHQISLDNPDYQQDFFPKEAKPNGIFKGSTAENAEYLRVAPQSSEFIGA

As for `COc1cccc(-n2ncc3c(N/N=C/c4ccncc4)ncnc32)c1`, the inhibition in experiment [1] is 5.66%; in experiment [2], 3.61%; in experiment [3] it was 8.8%; in experiment [4], 3.25%; in [5], 15.8%; in [6] it was 5.89%. Moreover, the inhibition in experiment [7] came out at 6.97%; in experiment [8], 11.1%; in experiment [9], 35.5%; in experiment [10] it was 8.96%; in [11] it was 30.4%; in experiment [12] it was 4.72%. For the same compound, the inhibition in experiment [13] is 3.82%; in experiment [14], 3.92%; in experiment [15], 13.7%; in experiment [16], 0.91%; in [17], 5.53%; in experiment [18], 9.63%. The inhibition was found to be 20.9% in experiment [19] and 4.97% in experiment [20].

For `CCn1c(-c2nonc2N)nc2c(C#CC(C)(C)O)nc(O[C@@H](CN)c3ccccc3)cc21`, the inhibition was -1.37% in [1]; 0.5% in experiment [2]; -1.45% in experiment [3]; -2.73% in [4]; -4.53% in [5]; -1.47% in experiment [6]. In addition, the inhibition in [7] was -0.7%; in [8] it was -1.14%; in [9], -4.76%; in experiment [10], -2.94%; in experiment [12] it was 1.57%; in [13], -3.07%. The inhibition is -0.46% in experiment [14]; 1.16% in experiment [15]; -2.68% in experiment [16]; -2.4% in [17]; 1.38% in experiment [18]; 3.97% in experiment [19]. Further, the inhibition in experiment [20] was 3.77%.

Take `CCn1c(-c2nonc2N)nc2c(C#CCN)ncc(OCCCN)c21`: the inhibition in experiment [1] is 5.94%; in [2], 3.07%; in experiment [3] it was 5.28%; in experiment [4], 5.32%; in experiment [5] it was 1.78%; in [6], -2.35%. For the same compound, the inhibition in [7] is -1%; in [8] it was -3.41%; in experiment [9], 3.82%; in experiment [10], -6%; in [11], -5.25%; in experiment [12] it was -7.45%. The inhibition was 1.18% in experiment [13]; -2.64% in [14]; -2.62% in experiment [15]; -3.17% in experiment [16]; 3.87% in experiment [17]; -7.51% in experiment [18]. Moreover, the results for the inhibition in experiment [19] and in experiment [20] were 2.14% and 5.14%, respectively.

`NS(=O)(=O)c1ccc(-c2ccc3c(NC(=O)C4CC4)n[nH]c3c2)cc1`: the inhibition in experiment [1] was -0.38%; in experiment [2] it was -1.39%; in experiment [3], 1.78%; in experiment [4], 3%; in [5], 1.18%; in experiment [6] it was 2.34%. In addition, the inhibition was 2.31% in experiment [7]; 4.83% in [8]; 1.43% in [9]; 7.57% in experiment [10]; 8.86% in experiment [11]; 4.28% in experiment [12]. Further, the inhibition in [13] was 4.38%; in experiment [14] it was 1.05%; in experiment [15], 3.22%; in [16], -0.2%; in experiment [17], 0.41%; in experiment [18] it was 8.86%. For the same compound, the inhibition in experiment [19] is 7.66%; in experiment [20], -0.63%.

In general, inhibition refers to the change of the read-out against control, counted positive when it falls.
